Here are results for 39 compounds from PubChem BioAssay (NCI).

The panel holds about 83,000 compounds, 20% with a hit somewhere; the sample as a whole holds those more often.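 Testing used 96-well plates and a 48-hour single-concentration exposure. Example: -40 means 40% of the starting cells died.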 Calls of active or inactive are those of the source. Rule for the calls: active = growth percent below 10; inactive = the rest.

This test has as its system MCF7 breast. As to the kind of experiment: NCI-60 one-dose screen, 48 h (100 = growth as untreated, 0 = no growth, -100 = all killed). The following applies: 10 µM unless noted.
Regarding `COc1cc2cc(Oc3ccc(NC(=O)Nc4ccc(Cl)c(C(F)(F)F)c4)cc3)c(C)nc2cc1OCCN1CCCCC1`, the growth was -85.9% (active).
As to `COc1ccc(/C=C2\SC(=O)N(CN3CCN(c4cc5c(cc4F)c(=O)c(C(=O)O)cn5C4CC4)CC3)C2=O)cc1`, the growth is 95.2% (inactive).
As for `CCCCC/C=C\C/C=C/CCCCCCCCNC(=O)Nc1ccc([N+](=O)[O-])cc1`, the growth is 103% (inactive).
As to `COc1ccc(/C=C/C(=O)N2CCC(O)CC2)cc1OC1CCCC1`, the growth is 95.4% (inactive).
In the case of `O=C(c1ccccc1)C(Br)C(Br)c1cccc([N+](=O)[O-])c1` (centres undefined), the growth was 24.8% (inactive).
The result for `CCOC(=O)c1cnn(CC(O)c2ccc(F)cc2)c1NC(=O)Nc1ccccc1F` (centres undefined) reads 93.1% (inactive); that for `CC1CCCCN1S(=O)(=O)c1ccc(CN=C=S)cc1` (centres undefined), 10.2% (inactive).
With `COc1ccc(OC)c(/C=C2\Oc3cc(O)ccc3C2=O)c1`, the growth was 94.2% (inactive).
As to `CCCCC1COc2cccc3c(SCC(=O)N(C)c4cccc5ccccc45)cc[n+]1c23` (centres undefined), the growth is 91.7% (inactive).
The value for `Brc1ccc(Br)nn1` was -72.4% (active); that for `Cn1c2ccccc2c2nn(Cc3ccccc3)c(=O)nc21` was 95.1% (inactive).
Take `COc1ccc(/C=N/NC(=O)c2cnn3c2NC(c2ccccc2)C3)cc1OC1CCCC1` (centres undefined): the growth was 86.2% (inactive).
On to `CCOC(=O)c1[nH]c2cc(Cl)ccc2c1[C@@H](C(=O)NC(C)(C)C)N(CC)C(=O)CCCCC#Cc1cccc2c1CN(C1CCC(=O)NC1=O)C2=O` (some centres undefined), for which the growth was 12.5% (inactive).
The result for `Nc1nc(N)c(N=Nc2c(Br)cc(S(N)(=O)=O)cc2Br)c(N)n1` reads 68.6% (inactive).
`O=C1/C(=C/c2ccc([N+](=O)[O-])cc2)Oc2ccc(O)cc21`: the growth is 3.33% (active).
For `COc1ccc(/C=N\N2CCOCC2)cc1OC1CCCC1`, the growth is 93.2% (inactive).
The value for `O=C(Nc1ccccc1O)c1ccc(NS(=O)(=O)c2cccc3cccnc23)cc1` was 42.3% (inactive); that for `COc1cc(/C=N/NC(=O)c2cnn3c2NC(c2ccccc2)C3)cc(OC)c1OC` (centres undefined) was 34.9% (inactive); that for `O=S(=O)(Nc1ccccc1Cl)c1ccc(-c2cnc(C3CC3)o2)cc1` was 15.7% (inactive).
In the case of `Cn1c2c(cc(S(=O)(=O)c3ccccc3)c1=O)CCc1c-2cnn1-c1cccc(Cl)c1`, the growth was 90.4% (inactive).
For the compound `Fc1c[c-]c(-c2ccccn2)c(F)c1.Fc1c[c-]c(-c2ccccn2)c(F)c1.[Cl][Pt+].[Cl][Pt+].c1ccc([PH+](C[PH+](c2ccccc2)c2ccccc2)c2ccccc2)cc1`, the growth is 8.56% (active).
The value for `CCOC(=O)n1cc(C2=C(c3cn(C)c4ccccc34)COC2=O)c2ccccc21` was 10.2% (inactive).
As for `CSC1=CC(=O)c2ccccc2C1=O`, the growth is 93.2% (inactive).
Turning to `Cc1c(C(=O)Nc2nc(-c3ccccc3)cs2)nnn1-c1ccccc1Br`, the growth is 19% [50 µM] (inactive).
On to `COc1ccc(/C=N/OCC(O)CNCc2ccccc2)cc1OC1CCCC1` (centres undefined), for which the growth is 93.9% (inactive).
In the case of `O=C(N/N=C/c1ccc(OC(F)F)c(OC2CCCC2)c1)c1cnn2c1NC(c1ccccc1)C2` (centres undefined), the growth is 69.2% (inactive).
Regarding `Nc1cc(Br)c(-c2nnc(CCC(=O)c3nc4ccccc4[nH]3)o2)c(Br)c1`, the growth was 18.9% (inactive).
In the case of `O=C1C2CC3C(CC2C(=O)[N]1[Sn]([c]1ccccc1)([c]1ccccc1)[c]1ccccc1)C1(Cl)C(Cl)=C(Cl)C3(Cl)C1(Cl)Cl` (centres undefined), the growth is -64.7% (active).
In the case of `COc1ccc(/C=C(\C#N)c2cc3ccccc3n2C)cc1`, the growth was 15.4% (inactive).
Consider `CC(C)(C)[Si](C)(C)OC1[C@@H](COC(=O)NC(=O)CCl)O[C@@H](n2cnc3c(N)ncnc32)[C@H]1O[Si](C)(C)C(C)(C)C` (some centres undefined), for which the growth is 10.6% (inactive).
The result for `Cc1cccc2c(=O)c3c(sc12)c(NCCCN)nc1ccccc13` reads -78.9% (active).
For the compound `COc1cc(Cn2cc(F)c(=O)[nH]c2=O)cc(OC)c1`, the growth was 104% [50 µM] (inactive).
Take `Cc1nc2ccc(Cl)cc2n1C`: the growth is 102% (inactive).
The value for `CCN1CCN(c2ccc(Nc3ncc4ccc5ncn(C(C)C)c5c4n3)nc2)CC1` was -1.88% (active); that for `COc1ccc(/C=C2\Oc3cc(C)c(Cl)cc3C2=O)cc1OC` was 83.1% (inactive); that for `COc1ccc(-n2ncc3c2ccc2cc(S(=O)(=O)c4ccccc4)c(=O)n(C)c23)cc1` was 91% (inactive).
As for `NC(=O)c1cc(Cl)ccc1NC(=O)COc1ccccc1`, the growth is 30.5% (inactive).
Consider `Nc1ccccc1-c1n[nH]c(=O)[nH]c1=O`, for which the growth is 102% (inactive).
With `Cn1c2ccccc2c2nn(C(=O)c3ccccc3)c(=O)nc21`, the growth is 101% (inactive).
